Hits are enriched below; roughly 6.6% of the tested compounds scored in any of these assays.
TGFb inhibitor: qHTS for Inhibitors of TGF-b. HepG2 CAGA-GFP TGF-b/SMAD3 reporter, GFP fluorescence, 18 h; TGF-beta stimulated, 500 pg/mL final. Potency, µM (highest dose often 46.1 µM), for the others: top-dose activity, negative = inhibition, actives largely listed as inhibitors. 410,000 tested, 1.2% active. AID 588855, 2011; note: % is set by controls: 0 for no effect and ±100 for the full control effect; nearly all actives have a fitted effect of over 65% in size
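Inhibition of TGF-beta-driven CAGA-GFP reporter expression in HEPG2 cells is measured by cellular GFP fluorescence after 18 h stimulation with 500 pg/mL recombinant TGF-beta in 1% FBS medium at 37 degrees C.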
KB-V1 cytotox: qHTS assay for MDR1-selective chemotherapeutics: Primary screen using the drug-selected MDR subline cells KB-V1; 400,000 tested, 3.4% active; Potency, µM (series often up to 46.1 µM), hits mostly cytotoxic; KB-V1 MDR cells viability, CellTiter-Glo, 72 h; note: % is set by controls: 0 for no effect and ±100 for the full control effect; nearly all actives have a fitted effect of over 60% in size
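Cells of the MDR subline KB-V1 are plated, dosed with compound at multiple concentrations, and incubated 72 h at 37 degrees C; CellTiter-Glo is then added and luminescence read after 10 min.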
HT1080 IDH1KD tx: qHTS for induction of synthetic lethality in tumor cells producing 2HG: qHTS for the HT-1080-IDH1KD cell line; HT-1080 IDH1 knockdown viability, ATP luminescence, 48 h; Potency, µM (titrated, usually from 46.1 µM), inactives show at the highest dose activity, negative = toxicity, hits mostly cytotoxic; 360,000 tested, 2% active; AID 686971, 2013;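 note: 0% = DMSO wells and -100% = cell-free medium wells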
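Viability of IDH1-knockdown HT-1080 fibrosarcoma cells was assessed by CellTiter-Glo after 48 h at 37 °C with titrated compound; concentration-effect curves were classified by fit quality and response size.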
KB-3-1 cytotox: qHTS assay for MDR1-selective chemotherapeutics: Primary screen using the parental adenocarcinoma cell KB-3-1 | 400,000 tested, 1.4% active | Potency, µM (top dose mostly 46.1 µM), usual class: cytotoxic | KB-3-1 viability, CellTiter-Glo ATP luminescence, 72 h | AID 1347075, 2019; note: % is set by controls: 0 for no effect and ±100 for the full control effect; nearly all actives have a fitted effect of over 60% in size
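Cytotoxicity measured as CellTiter-Glo luminescence after 72 h at 37 C. Compound titrations were pinned onto drug-naive KB-3-1 parental adenocarcinoma cells grown in DMEM with 10% FBS, and normalized data fitted to concentration-response curves.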
HepG2 viability: qHTS for Inhibitors of TGF-b: Cytotox Counterscreen; Potency, µM (doses to about 46.1 µM), for the others: at the highest dose activity change, negative = cytotoxicity, most hits filed as cytotoxic; HepG2 CAGA-GFP viability, ATP luminescence, 18 h; 410,000 tested, 0.76% active
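HepG2 CAGA-GFP cells (1000/well, DMEM with 1% FBS) received compound, then TGF-beta at 500 pg/mL final, and were incubated 18 hours at 37 degrees C. Viability was read by CellTiter-Glo luminescence. Media-only wells were set as complete cell-killing and DMSO as no toxicity.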
HT1080NT lethal: qHTS for induction of synthetic lethality in tumor cells producing 2HG: qHTS for the HT-1080-NT fibrosarcoma cell line. 360,000 tested, 1.6% active. HT-1080-NT fibrosarcoma viability, CellTiter-Glo ATP luminescence, 48 h. Potency, µM (titrated, usually from 46.1 µM), for inactives: top-dose activity, negative = less viability, usual class: cytotoxic;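 note: NT is the 2HG producing partner of a matched IDH1 knockdown line; 0% = DMSO-treated cells and -100% = media-only wells without cells; nearly all actives have a fitted effect of over 55% in size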
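HT-1080-NT; 750 cells/well; 5% FBS RPMI; 48 h compound, 37 degrees C; CellTiter-Glo luminescence; curve fitting and curve-class assignment.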
* = called active by the depositor; i = inactive; ? = inconclusive; nt = no result given; ! = a repeat was not active; [ ] = remark or other dose. Calls come from the whole dose curve; as a rule, active = well fitted curve in the direction sought with a large enough effect; inconclusive = small, poorly fitted or top-dose-only effect, or another doubt; inactive = no such curve, though single readings can be large; an effect the other way counts as inactive or inconclusive. Potency is the fitted concentration of half-maximal effect.

SMILES	TGFb inhibitor	KB-V1 cytotox	HT1080 IDH1KD tx	KB-3-1 cytotox	HepG2 viability	HT1080NT lethal
O=C1CCC(c2ccc3c(c2)CCC3)=NN1	2%	i	0%	1.2µM*	4%	0%
O=S(=O)(/C=C/C=C/S(=O)(=O)c1ccccc1)c1ccccc1	3.5µM*	i	1.3µM*	6.5µM*	-80%	?
O=C1c2[nH]nc(-c3ccc(Br)cc3)c2C(c2cccc(O)c2)N1c1ccc(Cl)cc1 (centres undefined)	7.1µM*	?	nt	i	14µM*	nt
O=C(C1CC1)N1N=C(c2ccc(Cl)cc2)CC1(O)C(F)(F)F (centres undefined)	?	i	-7%	i	-34%	1%
CN(Cc1ccccc1)S(=O)(=O)c1ccc(-c2cnc(C3CC3)o2)cc1	?	i	nt	i	-39%	nt
CC(C)(C)c1ccc(N2C(=N)SCC2=O)cc1	8%	i	-3%	i	6%	-2%
COc1ccc(-c2ccc(-c3nc4ccc(C)cn4c3NC3CCCCC3)cc2OC)cc1	?	16µM*!	?	?	-20%	?
COc1ccccc1N1CCN(C(=O)Cn2ncc3c2-c2cc(C)ccc2OC3)CC1	-20%	i	nt	i	-7%	nt
O=C(CCCN1C(=O)/C(=C/c2cccs2)SC1=S)Nc1cccc(O)c1	?	i	16µM*	i	-37%	?
CCn1c(SC)nnc1-c1sc2cc(Cl)ccc2c1Cl	-29%	?	-29%	i	-2%	-17%
CC/C(=N/NC(=O)c1ccc2c(c1)OCO2)c1ccccc1O	2.5µM*	?	23µM*	?	-39%	-19%
Cc1nn(C)c(C)c1S(=O)(=O)N(CC(=O)NCCc1ccc(Cl)cc1)c1ccc(C(C)C)cc1	1%	i	nt	i	-1%	nt
COc1cccc(C(=O)N2CC(=O)Nc3ccc(C)cc3C2c2ccc(F)cc2)c1OC (centres undefined)	8%	i	nt	i	-21%	nt
CCOC(=O)c1ccc(NC(=O)CSc2c3c(nc4cc(Cl)ccc24)CCCC3)cc1	-20%	i	nt	i	14%	nt
c1cncc(N=c2scc(-c3cccc4ccccc34)n2CCCn2ccnc2)c1	-11%	12µM*	-24%	i	-48%	?
COc1ccc(C(=O)OCC(=O)NC(=O)NC2CCCC2)cc1[N+](=O)[O-]	3%	i	2%	i	-1%	6%
O=C(O)c1cc(/C=C/c2ccc(N3CCOCC3)cc2)nc2ccccc12	0%	10µM*	?	i	-64%	23µM*
CCN(Cc1ccc2c(c1)OCO2)C(=O)/C=C/c1cccc(Br)c1	12%	i	-14%	?	9%	-13%
Cc1ccccc1NC(=O)Cn1c(SCC(=O)Nc2ccc(F)cc2)nc2ccccc21	-2%	i	nt	i	-17%	nt
O=C(Nc1cccc(-c2cn3ccccc3n2)c1)c1cnccn1	5%	i	-1%	i	1%	13%
CC(C)OC(=O)C(NC(=O)c1ccccc1)=C1CCCCC1	7%	21µM*	8%	i	-2%	9%
CCN(CC)c1ccc2cc(-c3nc4ccccc4[nH]3)c(=O)oc2c1	147%	?	11%	?	-2%	0%
Cc1ccn2c(NC(=O)c3cccc(Cl)c3)c(-c3ccccc3)nc2c1	?	?	nt	i	-16%	nt

Source: PubChem BioAssay
